In the library only some 1.4% were active in any assay of this set; here they are far more common.
KCNH2 3.1 block: inhibitors of human KCNH2 3.1 potassium channel isoform | U2OS KCNH2 3.1, thallium flux FluxOr; active compounds read low | activity change, % (tested at about 1.8 µM) | 0.95% of 340,000 active;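 active = maximum activity change below -70%; inconclusive = maximum activity change from -70% to -50%; inactive = maximum activity change above -50%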;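 note: thallium influx rate constant from kinetic fluorescence after stimulation buffer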
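U2OS cells transduced with KCNH2 3.1 mutant virus (1.77 x 10^8 /mL, 4 h), plated overnight at 37 C, loaded 45 min with FluxOr dye plus Red40 quencher. Thallium flux rate constant from kinetic reads after stimulation buffer, normalised to controls.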
EPAC2 antag: EPAC2 (human) antagonism; EPAC2 GEF exchange of Rap1B-BODIPY-GDP, fluorescence; Potency, µM (top dose mostly 114 µM), most hits filed as inhibitors; 0.18% of 360,000 active; AID 720708; note: nearly all actives have a fitted effect of over 45% in size
EPAC1 ag: activates human EPAC1 exchange factor | O95398 | EPAC1 agonist qHTS, biochemical assay; response scale: 100% = response to 6.5 mM cAMP | Potency, µM (titrated, usually from 154 µM), hits mostly activators | 0.073% of 360,000 active; note: nearly all actives have a fitted effect of over 60% in size
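Read-out is the fluorescence drop as BODIPY-GDP leaves Rap1B (480 nm excitation, 540 nm emission), recorded every 5 minutes over 30 minutes. Reactions held 100 nM EPAC1, 250 nM Rap1B–BODIPY-GDP and 50 uM GDP, with 6.5 mM cAMP setting full activation.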
hERG WT inh: inhibitors of human wildtype KCNH2 potassium channel; Q12809; U2OS, BacMam KCNH2, thallium flux FluxOr; active compounds read low; activity change, % at 1.84 µM; 0.37% of 340,000 active;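 active = maximum activity change below -70%; inconclusive = maximum activity change between -70% and -50%; inactive = maximum activity change above -50%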
Target sequence (Q12809 whole entry, looked up): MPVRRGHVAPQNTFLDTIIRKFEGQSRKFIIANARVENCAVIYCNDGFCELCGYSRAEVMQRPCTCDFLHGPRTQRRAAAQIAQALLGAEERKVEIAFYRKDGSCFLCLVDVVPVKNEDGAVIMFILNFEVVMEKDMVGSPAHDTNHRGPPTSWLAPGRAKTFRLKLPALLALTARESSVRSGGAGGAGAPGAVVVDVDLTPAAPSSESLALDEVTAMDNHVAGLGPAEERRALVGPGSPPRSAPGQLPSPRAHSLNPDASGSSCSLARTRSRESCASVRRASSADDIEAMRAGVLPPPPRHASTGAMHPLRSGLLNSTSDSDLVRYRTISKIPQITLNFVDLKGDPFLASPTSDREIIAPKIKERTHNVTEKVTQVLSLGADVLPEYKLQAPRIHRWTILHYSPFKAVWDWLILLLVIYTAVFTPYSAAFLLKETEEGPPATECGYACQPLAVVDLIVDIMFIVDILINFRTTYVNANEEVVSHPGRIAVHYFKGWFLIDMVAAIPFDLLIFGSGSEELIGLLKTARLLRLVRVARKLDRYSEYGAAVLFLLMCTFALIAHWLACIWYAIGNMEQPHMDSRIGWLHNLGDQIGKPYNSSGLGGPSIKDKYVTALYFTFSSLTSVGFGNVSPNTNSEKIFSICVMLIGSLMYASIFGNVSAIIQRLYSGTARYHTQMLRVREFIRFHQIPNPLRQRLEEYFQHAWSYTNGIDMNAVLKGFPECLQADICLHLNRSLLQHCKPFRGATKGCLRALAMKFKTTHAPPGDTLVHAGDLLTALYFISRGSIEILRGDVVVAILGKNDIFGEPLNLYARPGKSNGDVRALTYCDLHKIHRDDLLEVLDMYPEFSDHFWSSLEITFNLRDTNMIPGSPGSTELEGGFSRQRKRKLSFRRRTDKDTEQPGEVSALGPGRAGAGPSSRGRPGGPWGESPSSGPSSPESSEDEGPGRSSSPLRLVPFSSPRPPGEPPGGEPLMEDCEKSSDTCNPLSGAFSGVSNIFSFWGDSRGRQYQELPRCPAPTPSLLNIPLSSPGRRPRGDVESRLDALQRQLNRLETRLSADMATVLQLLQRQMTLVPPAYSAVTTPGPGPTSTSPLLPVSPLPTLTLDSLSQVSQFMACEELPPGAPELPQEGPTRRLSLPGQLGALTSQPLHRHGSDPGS
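U2OS cells were transduced with wild-type KCNH2 virus (2.03 x 10^8 / mL) for 4 h at room temperature, then cultured overnight at 37 C. Thallium flux was read with FluxOr dye. Rate constants were normalized to DMSO controls.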
EPAC2 ag: EPAC2 (human) agonism; Q8WZA2; EPAC2 activation, biochemical qHTS; response scale: 100% = 6.5 mM cAMP response; Potency, µM (highest dose often 154 µM), usual class: activators; 0.079% of 360,000 active; AID 720711; note: nearly all actives have a fitted effect of over 50% in size
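Exchange assay: 100 nM EPAC2 with 250 nM Rap1B-BODIPY-GDP and 50 uM GDP. Fluorescence (ex 480/em 540 nm) read every 5 min for 30 min at room temperature. Data normalized to 6.5 mM cAMP as agonist control.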
EPAC1 antagonist: antagonists of human EPAC1 | EPAC1 GEF assay, Rap1b-BODIPY-GDP exchange fluorescence | Potency, µM (titrated, usually from 115 µM), usual class: inhibitors | 0.14% of 360,000 active; note: nearly all actives have a fitted effect of over 50% in size
Numbers stand for hits; i = inactive; ? = inconclusive; nt = not tested or not shown. Unless noted, calls come from the whole dose curve; as a rule, active = well fitted curve in the direction sought with a large enough effect; inconclusive = small, poorly fitted or top-dose-only effect, or another doubt; inactive = no such curve, though single readings can be large; an effect the other way counts as inactive or inconclusive.

SMILES	KCNH2 3.1 block	EPAC2 antag	EPAC1 ag	hERG WT inh	EPAC2 ag	EPAC1 antagonist
N#C/C(=C/c1ccc2c(c1)OCO2)C(=O)NCCc1c[nH]c2ccccc12	-74	i	i	i	i	i
CCN(CC(=O)NCc1cccs1)C(=O)c1cccc(S(=O)(=O)N2CC(C)OC(C)C2)c1 (stereo not given)	-156	i	i	-131	i	i
O=c1c2ccccc2ncn1Cc1ccc(Cl)c(Cl)c1	i	i	i	i	i	i
COc1cccc(NC(=O)C2CCC(CNS(=O)(=O)c3cccc4cccnc34)CC2)c1 (stereo not given)	i	i	i	i	i	i
CC1(C)CC(=O)C(=C2SCCCS2)C(=O)C1	i	i	i	i	i	i
C[C@@]12C(=O)Nc3cc(F)ccc3C(=O)N1[C@H]1c3cc(Br)ccc3OC[C@@H]1[C@@H]2c1ccccc1	nt	i	i	nt	79µM	i
C[C@H](O)[C@@H]1C(=O)N2CCc3ccc(N4CCN(C)CC4)cc3[C@@H]2C[C@@H]1N(C)C(=O)c1ccc(C#N)cc1	?	i	i	i	i	i
CS(=O)(=O)N1CCC(C(=O)Nc2cccc(Cl)c2)CC1	i	i	i	i	i	i
CCn1c(O)c(/C=N/N=C/c2ccc(OC)cc2)c2cc(C3=NNC(=O)CC3)ccc21	i	i	i	i	100µM	?
CN1c2ccccc2C(O)=C(C(=S)Nc2ccccc2)S1(=O)=O	i	i	i	i	i	i
CC(=O)OC1c2ccccc2C(=O)N1Cc1ccccc1 (stereo not given)	i	i	i	i	i	i
Cc1ccc(C(=O)N/C(=C\c2ccccc2)C(=O)NCCCn2ccnc2)cc1	-105	i	i	-125	i	i
Cc1ccc(C(=O)C(c2ccccc2)N2Cc3ccccc3C2=N)cc1 (stereo not given)	-73	i	i	i	i	?
Cc1cc(C)n(-c2ccc(C(=O)OCC(=O)Nc3ccc(Cl)cc3[N+](=O)[O-])cc2)n1	i	i	i	i	i	i
Cc1ccc(C(O)c2ncc(-c3ccccc3C(F)(F)F)[nH]2)cc1F (stereo not given)	nt	i	i	nt	i	i
Cc1nccn1CCCNC(=O)CC1C(=O)NCCN1Cc1ccc(F)cc1Cl (stereo not given)	i	i	i	i	i	i
CN(CCc1ccccc1)C(=O)c1ccc(NC(=O)Cc2ccc(NC(=O)C3CCN(C(=O)C4CC4)CC3)cc2)cc1	-73	i	i	i	i	i
CCCOc1ccc(C2NC(=S)NC(C)=C2C(=O)c2ccccc2)cc1OC (stereo not given)	-112	i	i	i	i	i
Cc1nnnn1CC(=O)Nc1cccc([N+](=O)[O-])c1	i	i	i	i	i	i
Cc1ccc(NC(=O)c2cc(-c3cc(C)c(C)cc3O)n[nH]2)cc1C	i	i	i	i	i	i
O=C(O)/C=C\C(=O)Nc1ccccc1C#Cc1ccc(Br)cc1	i	10µM	i	i	i	i
Cc1cc(C)n(-c2nc3ccccc3n3cnnc23)n1	-102.5	i	i	i	i	i
Cc1cc(C)c(S(=O)(=O)/N=C2/C=C(Sc3ncn[nH]3)C(=O)c3ccccc32)cc1C	i	?	i	i	i	44.7µM
O=C(Cc1ccccc1)Nc1ccccc1C(=O)Nc1ccccc1	-123.3	i	i	i	i	i
Cc1cc2nc3c(=O)[nH]c(=O)[nH]c3nc2c([N+](=O)[O-])c1N	i	i	89.1µM	i	i	i
SMILES	KCNH2 3.1 block	EPAC2 antag	EPAC1 ag	hERG WT inh	EPAC2 ag	EPAC1 antagonist
CC1=C(C#N)C(/C=N/OCc2ccc(F)cc2Cl)CC(=O)N1 (stereo not given)	i	i	i	i	i	i
CC(C)C[C@@H](CN1CCCC1CN1C(=S)NC[C@@H]1Cc1ccc(O)cc1)N1C[C@H](Cc2ccc(O)cc2)N(CCc2ccccc2)C1=S (stereo not given in full)	-79	i	i	-121	i	i
O=C(O)c1ccc(N/N=C/c2ccc(-c3ccccc3Cl)o2)cc1	i	40µM	i	i	i	i
CCOC(=O)Cc1nn[nH]n1	-128	i	i	i	i	i
O=C(NC1CCCC1)C1C(c2ccc(C(F)(F)F)cc2)=Nc2ccccc2N1C(=O)c1cc2ccccc2[nH]1 (stereo not given)	nt	i	i	nt	i	i
Cc1ccc(S(=O)(=O)Nc2ccc3cc([N+](=O)[O-])ccc3c2[N+](=O)[O-])cc1	i	50µM	i	i	i	79µM
COc1ccc(-c2ccc(C(=O)NCCc3ccccc3)c3occc23)c(C)c1	nt	i	i	nt	i	i
N#CC(C#N)=C1C=C2C=C(N3CCCCCC3)CCC2CC1 (stereo not given)	i	i	i	nt	i	i
COc1cccc(COC(=O)c2nn(-c3ccccc3)nc2N)c1	nt	i	i	-184	i	i
Cc1ccn2c(Nc3ccc4c(c3)OCO4)c(-c3ccc(O)cc3)nc2c1	i	i	i	i	i	i
CCOc1cccc(N2C(=O)CC(NCc3ccc(S(N)(=O)=O)cc3)C2=O)c1 (stereo not given)	i	i	i	i	i	i
O=C1NC(=S)S/C1=C\c1cc(Cl)ccc1Cl	i	56µM	i	i	i	?
COC(=O)c1sccc1NC(=O)c1cccc(OC)c1	i	i	i	i	i	i
O=C(c1cccc(C(F)(F)F)c1)C1CCCN(Cc2cccn2-c2ccccn2)C1 (stereo not given)	-109	i	i	?	i	i
CC1=NN(c2ccccc2)C(=O)C1=Cc1ccccc1	i	i	i	i	i	50µM
O=C(c1cccc(C(F)(F)F)c1)C1CCCN(Cc2cccc(OCCO)c2)C1 (stereo not given)	i	i	i	i	i	i
CCN1/C(=C/C=C/c2oc3ccc(-c4ccccc4)cc3[n+]2CC)Oc2ccc(-c3ccccc3)cc21	-160	i	40µM	-96	63µM	i
Cc1ccc(Nc2nc(N)nc(CN3CCN(Cc4ccc5c(c4)OCO5)CC3)n2)c(C)c1	?	i	i	i	i	i
O=C(Nc1ccccc1)c1ccc2nc(-c3ccco3)c(-c3ccco3)nc2c1	i	i	i	i	i	?
Nc1nn(-c2ccccc2)nc1C(=O)OCc1ccccc1	i	i	i	i	i	?
Cc1ccc(/C=C(\NC(=O)c2ccc(C)cc2)C(=O)NCCCn2ccnc2)cc1	-95	i	i	-94	i	i

Bioassay records (PubChem BioAssay)
